Assay results from PubChem BioAssay AID651820 (National Center for Advancing Translational Sciences (NCATS), 2012).
Hit rate of the full screen: of about 340,000 compounds, about 12,000 (3.5%) were called active. Not shown: some 18% with an inconclusive outcome. The call rests on the fitted dose curve; in most records, active means well fitted inhibition curve with a large enough effect; inconclusive means small, poorly fitted or top-dose-only effect, or another doubt; inactive means no such curve, though single readings can be large or run the other way. What follows is part of a selection rich in actives, with near analogues and random picks from the rest.

Assay: qHTS Assay for Inhibitors of Hepatitis C Virus (HCV)
Conditions: Huh7.5.1 HCVcc-Cre infection, luciferase reporter, 44 h; series mostly up to 41.8 µM; activity change, negative = inhibition: at the top concentration
How it was run: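 Compounds are dispensed onto cells plated 4 h earlier at 1,000 per well, with HCVcc-Cre virus (about 0.5 moi) added next. Following 44 h of culture, luminescent signal is measured for 15 sec after 15 min with substrate at room temperature.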
On the % scale 0 is the no-effect control and ±100 the full control effect; potency means the concentration at half of the fitted maximal effect.

| Compound | activity change, negative = inhibition | Potency |
| --- | --- | --- |
| CCOC(=O)C1CCN(c2ccc(C(=O)O)cc2[N+](=O)[O-])CC1 | 12.9% (inactive) |  |
| CCCCn1c(N)c(N(CC(C)C)C(=O)c2cnc(C)cn2)c(=O)[nH]c1=O | 31.4% (inactive) |  |
| CC(=O)N1CCc2c(sc(NC(=O)CCS(=O)(=O)c3ccc(C)cc3)c2C(N)=O)C1 | 11.6% (inactive) |  |
| CCOc1cccc(/C=C/c2ccc3ccccc3n2)c1OC(C)=O |  | 11.2 µM (active) |
| Cc1cccn2c(=O)nc(SCC(=O)NCc3ccccc3Cl)nc12 | 2.77% [at 8.37 µM] (inactive) |  |
| Cc1ccc(NC(=O)CN(C)C(=O)c2ccc(Cl)c(S(=O)(=O)NCc3ccco3)c2)cc1 | -9.16% (inactive) |  |
| CCc1cccc(CC)c1NC(=S)Nc1ccc2cn[nH]c2c1 | -0.0519% (inactive) |  |
| COc1ccc(C(=O)NC2=NCCS2)c(OC)c1 | -19.4% (inactive) |  |
| CC(=O)c1c(C)oc2ccc(NS(=O)(=O)c3ccccc3)cc12 | -15.2% (inactive) |  |
| C[C@@H]1CN([C@@H](C)CO)C(=O)c2cc(NC(=O)C3CC3)ccc2O[C@H]1CN(C)C | 19.1% (inactive) |  |
| CCOC(=O)c1c(NC(=O)CSc2nnc(C)c(=O)[nH]2)sc2c1CCC2 | 2.84% (inactive) |  |
| Clc1ccc(Cn2ncc3c(NCc4cccnc4)ncnc32)cc1 |  | 11.2 µM (active) |
| CC(=O)Nc1ccc(NC(=O)CSc2nnc(C3CC3)n2-c2ccccc2)cc1 | -9.37% (inactive) |  |
| COc1ccc(C(CNC(=O)c2cc(S(=O)(=O)Nc3cccc(C)c3)ccc2C)N2CCCC2)cc1 (configuration not stated) | -23% (inactive) |  |
| CC(C)CCNc1nc(N2CCCC2)c2c(c1C#N)CCN(C)C2 |  | 12.6 µM (active) |
| Cc1cccc(-n2ncc(C#N)c2-n2cccc2)c1 | -13.2% (inactive) |  |
| O=C1CSc2ccc(C(=O)NCc3ccccn3)cc2N1 | 28.3% (inactive) |  |
| COc1cc(NC(=O)C2=CC(c3ccco3)=NS(=O)(=O)N2C)cc(OC)c1OC | 4.73% (inactive) |  |
| CC(C)Cn1c(N)c(C(=O)COC(=O)C2CCCN2C(=O)c2cccs2)c(=O)n(C)c1=O (configuration not stated) | 10.3% (inactive) |  |
| N#CCSc1nc2ccc(N3CCOCC3)cc2c(=O)n1CCc1ccccc1 |  | 10 µM (active) |
| O=C(NNc1nc(N2CCCC2)nc(N2CCCC2)n1)c1ccccc1 | -16.4% (inactive) |  |
| Clc1cccc(Cl)c1OCCOCCNCc1ccccc1 | -1.97% (inactive) |  |
| COc1ccc(NS(=O)(=O)c2cc(NC(=O)COc3ccccc3F)ccc2OC)cc1 |  | 11.2 µM (active) |
| Cc1ccc(C)c(NC(=O)CN(C)C(=O)COc2ccc3ccccc3c2)c1 | 4.35% (inactive) |  |
| CC1=C(C(N)=O)C(c2ccc(Br)cc2)n2ncnc2N1 (configuration not stated) | 6.56% (inactive) |  |

| Compound | activity change, negative = inhibition | Potency |
| --- | --- | --- |
| CCOC(=O)CSc1nc2ccc(C)cc2[nH]1 | -5.08% (inactive) |  |
| CC(=O)c1cccc(NC(=O)c2cc(C)nn2-c2ccccc2)c1 | 24.4% (inactive) |  |
| O=C(CN1C(=O)C2C3CCC(C3)C2C1=O)Oc1ccc2ccccc2c1 (configuration not stated) | 16.3% (inactive) |  |
| CCOC(=O)N1CCN(C(=O)c2cc3c(-c4ccc(Cl)cc4)nn(C)c3s2)CC1 | -20% (inactive) |  |
| Cc1ccccc1-n1nc(C)c2cc(C(=O)NC3CC3)sc21 | -26.6% (inactive) |  |
| O=C(CCNC(=O)c1ccc(Br)cc1)Nc1cccc(S(=O)(=O)N2CCCCC2)c1 | -9.26% (inactive) |  |
| CCc1cc2c(NC3CCCC3)ncnc2s1 |  | 10 µM (active) |
| CCc1c(Nc2ccccc2C)nc(N)[nH]c1=O | 7.29% (inactive) |  |
| Cc1ccccc1C(=O)NC(=S)Nc1ccc(N2CCN(C(=O)c3ccccc3)CC2)cc1 |  | 11.2 µM (active) |
| O=C(N[C@@H](Cc1ccccc1)C(=O)OCc1ccccc1)c1nc[nH]c1C(=O)NC1CCNCC1 | 16.1% (inactive) |  |
| O=C(Cn1cnc2c(OCc3ccccc3)ncnc21)NCCCn1ccnc1 | 5.21% (inactive) |  |
| CCNc1nc(-c2cc3ccccc3o2)cs1 | -7.72% (inactive) |  |
| OCCN1CCN(c2nnc(-c3ccccc3)c3ccccc23)CC1 | -0.988% (inactive) |  |
| O=C(Nc1ccccc1C(=O)NCC1CCCO1)c1ccccc1F (configuration not stated) | 2.29% (inactive) |  |
| Cc1ccc(Nc2nnc(SCc3ccccc3)s2)cc1 | -17.6% (inactive) |  |
| CN(C(=O)COC(=O)c1nc(Cl)ccc1Cl)C1CCS(=O)(=O)C1 (configuration not stated) | -7.4% (inactive) |  |
| Cc1cccc(OCC(O)Cn2c(=N)n(CCN3CCOCC3)c3ccccc32)c1 (configuration not stated) | -11.5% (inactive) |  |
| COc1ccccc1CC(=O)Nc1ccc(S(=O)(=O)N2CCCC2)cc1 | -19.2% (inactive) |  |
| Cc1ccc(CN2CCC(n3nccc3NC(=O)CCCc3ccccc3)CC2)o1 | 0.657% (inactive) |  |
| Nn1c(SCC(=O)NC2CCCc3ccccc32)nnc1C1CC1 (configuration not stated) | -12.4% (inactive) |  |
| CNC(=O)C1CC(=O)N(c2ccc(OCC(=O)Nc3ccccc3C)cc2)C1 (configuration not stated) | -3.97% (inactive) |  |
| Cc1ccc(N(Cc2cc(=O)[nH]c3ccccc23)C(=O)CCl)cc1 |  | 11.2 µM (active) |
| Cn1c(C(=O)NCCN2CCc3ccccc3C2)cc2c(=O)[nH]c3ccccc3c21 | -20.8% (inactive) |  |
| CCOc1ncccc1C(=O)OCC(=O)N1c2ccccc2CC1C (configuration not stated) | -0.457% (inactive) |  |
| O=C(c1cc2cc(F)ccc2[nH]1)N1CCN(c2ccc(F)cc2)CC1 | -3.92% (inactive) |  |

| Compound | activity change, negative = inhibition | Potency |
| --- | --- | --- |
| Cc1[nH]c2ccccc2c1/C=N/NC(=O)CNC(=O)c1ccc2c(c1)OCO2 | -8.97% (inactive) |  |
| CNC[C@H](CC1CCCCC1)NC[C@H](NCCC1CCCC1)[C@H](C)O |  | 11.2 µM (active) |
| O=C(COC(=O)c1ncc(Cl)c(Cl)c1Cl)NCc1ccccc1 | 1.03% (inactive) |  |
| COc1ccc(-c2csc(NC(=O)COC(=O)c3ccc(Br)o3)n2)cc1 | 0.372% (inactive) |  |
| Cc1nc(-c2ccc(F)cc2)c(CC(=O)Nc2cccc(S(=O)(=O)N3CCOCC3)c2)s1 | -22.3% (inactive) |  |
| CCOc1ccc(CCNC(=O)COC(=O)c2c(OC)cccc2OC)cc1OCC | -15.3% (inactive) |  |
| NC(=S)NN=C1CCCC(C(F)(F)F)C1 (configuration not stated) | 19.4% (inactive) |  |
| CCC(C)NCCOCCOc1ccc(Br)cc1C (configuration not stated) |  | 11.2 µM (active) |
| O=C(C1Cc2ccccc2CN1C(=O)c1ccco1)N1CCN(c2ccccc2)CC1 (configuration not stated) | -1.5% (inactive) |  |
| Nc1ncnc2c1cnn2C1CC(O)C(CO)O1 (configuration not stated) | 24.9% (inactive) |  |
| CCOc1ccc(-c2n[nH]c(C)c2-c2ccccn2)c(O)c1 | -17.4% (inactive) |  |
| COc1ccccc1-c1nnc(-c2ccc(F)cc2)o1 | 2.16% (inactive) |  |
| COc1cc2nc(Cl)nc(NCCO)c2cc1OC | 4.09% (inactive) |  |
| O=C(COC(=O)Cn1[nH]c(=O)c2ccccc2c1=O)Nc1ncc(Cl)cc1Cl | 2.09% (inactive) |  |
| O=C(CSc1nc(Nc2ccccc2)nc(N2CCOCC2)n1)Nc1cc(Cl)ccc1O |  | 10 µM (active) |
| COc1ccc(CCNC(=O)COC(=O)C2CCCCC2)cc1 | 19.3% (inactive) |  |
| CCOc1ccc(C(O)Cc2nc3ccccc3n2C)cc1 (configuration not stated) | 11.1% (inactive) |  |
| CC1=CC(C)(C)Nc2ccc(OC(=O)CN3C(=O)C4CCCCC4C3=O)cc21 (configuration not stated) |  | 11.2 µM (active) |
| CNS(=O)(=O)c1ccc(C(=O)NCC(=O)NCCc2ccc3c(c2)OCCO3)cc1 | -10.8% (inactive) |  |
| CC(C)(C)C(=O)Nc1ccc(C(=O)N/N=C/c2ccccc2OC(=O)c2ccc(Cl)cc2Cl)cc1 |  | 10 µM (active) |
| O=S(=O)(NC1CC1)c1ccc2c3c(cccc13)CC2 | -28% (inactive) |  |
| Cc1nnc(N/N=C/c2cccs2)[nH]c1=O | 15.5% (inactive) |  |
| COc1ccc(-c2noc(CCC(=O)N3CCN(c4cccc(C)c4)CC3)n2)cc1 | -3.79% (inactive) |  |
| COc1cccc(CNS(=O)(=O)c2ccc3c(c2)CC(C)N3C(=O)C2CCC2)c1 (configuration not stated) |  | 6.31 µM (active) |
| COc1ccccc1N(C)S(=O)(=O)c1ccc(C(=O)NC2CCCCCC2)cc1 |  | 11.2 µM (active) |

| Compound | activity change, negative = inhibition | Potency |
| --- | --- | --- |
| Cc1ccc(C)c(N2CCN(C(=O)CCc3nc(-c4cccc(C(F)(F)F)c4)no3)CC2)c1 | 2.72% (inactive) |  |
| CC(=O)N(Cc1cc(=O)[nH]c2ccccc12)c1ccc(C)cc1C | 19.2% (inactive) |  |
| CCCNc1ncnc2sc(C)c(C)c12 |  | 8.91 µM (active) |
| COCC(C)n1c(SCC(=O)NC2CCCCC2C)nc2ccccc2c1=O (configuration not stated) | 9.44% (inactive) |  |
| Cc1cccc(N(Cc2ccccc2)C(=O)c2cc(S(=O)(=O)N3CCOCC3)ccc2F)c1 | -3.25% (inactive) |  |
| CCN(CC(=O)Nc1ccc(NC(C)=O)cc1)C(=O)CSC(=S)N1CCCC1 | 13% (inactive) |  |
| CCOC(=O)c1c(-c2ccccc2)oc2ccc(OCC(N)=O)cc12 |  | 10 µM (active) |
| CSCCC(NC(=O)COc1ccccc1)C(=O)OCc1ccc(Cl)cc1 (configuration not stated) | 25.3% (inactive) |  |
| O=C(/C=C/c1ccc([N+](=O)[O-])o1)NNC(=O)c1ccc(F)cc1 |  | 14.1 µM (active) |
| CC(C)NC(=O)Nc1cccc2c1O[C@@H](CN(C)S(=O)(=O)c1ccc(F)cc1)[C@@H](C)CN([C@H](C)CO)C2=O | 17.9% (inactive) |  |
| Cc1cccc[n+]1CC(=O)c1ccccc1 | -7.73% (inactive) |  |
| CC(Nc1nc(N2CCCC2)nc2ccccc12)c1ccccc1 (configuration not stated) |  | 10 µM (active) |
| COc1ccc(CNC(=O)CN2C(=O)NC3(CCCc4sccc43)C2=O)cc1 (configuration not stated) | 7.77% (inactive) |  |
| COc1ccc(NC(=O)CN(C)C(=O)c2cc(-c3ccc(C)o3)nc3ccccc23)cc1 | -21.8% (inactive) |  |
| COc1cc(Nc2nc3ccc(Cl)cc3n3cnnc23)cc(OC)c1OC | 0.274% (inactive) |  |
| O=C(CSc1ncnc2sccc12)NC1CCS(=O)(=O)C1 (configuration not stated) | 12.8% (inactive) |  |
| CCN(CC)S(=O)(=O)c1ccc(N(C)Cc2ccc(C(F)(F)F)cc2)nc1 |  | 14.1 µM (active) |
| NC1=NC(c2ccc([N+](=O)[O-])cc2)N(c2ccc(F)cc2)C(N)=N1 (configuration not stated) | 10.2% (inactive) |  |
| CCOc1ccccc1-c1cc(C(=O)N/N=C(\C)c2cccnc2)c2ccccc2n1 | -26.8% (inactive) |  |
| O=C(O)CN1CCN(C(c2ccccc2)c2ccccc2)CC1 | -3.12% (inactive) |  |
| CSc1ncnc2sc(C)c(C)c12 | -8.32% (inactive) |  |
| Fc1ccc2cnc(-c3ccccc3)cc2c1 | 16.1% (inactive) |  |
